From PubChem BioAssay (NCATS)
“And” between values parts separate entries of the source, which are not always exact repeats. Equal values may be shown once. Inconclusive results are not listed. A structure can be active in one record and inactive in another. The source made the active and inactive calls. Calls follow the shape of the dose curve; as a rule, active = well fitted inhibition curve with a large enough effect in the repeat runs; inconclusive = weak or mixed curves; inactive = no such curve, though single readings can be large or run the other way. Non-standard residues stand in square brackets, D forms with d. Residues, ends and D or L forms follow the SMILES beside them. *: point of attachment. Sta = CC(C)C[C@H](N)[C@@H](O)CC(=O)O; Isovaleryl = CC(C)CC(=O)*

molecular target: Cytochrome P450 2C9 (Homo sapiens) (UniProt P11712); test: Cytochrome P450 family 2 subfamily C member 9 (CYP2C9) small molecule antagonists: luciferase biochemical (cell-free) qHTS assay (AID 1645842); details: P450-Glo CYP2C9 enzyme assay, luciferin luminescence; series mostly up to 57.4 µM; activity change, negative = inhibition: at the top concentration; also: nearly all actives have a fitted effect of over 55% in size
Sequence (P11712 whole entry, looked up): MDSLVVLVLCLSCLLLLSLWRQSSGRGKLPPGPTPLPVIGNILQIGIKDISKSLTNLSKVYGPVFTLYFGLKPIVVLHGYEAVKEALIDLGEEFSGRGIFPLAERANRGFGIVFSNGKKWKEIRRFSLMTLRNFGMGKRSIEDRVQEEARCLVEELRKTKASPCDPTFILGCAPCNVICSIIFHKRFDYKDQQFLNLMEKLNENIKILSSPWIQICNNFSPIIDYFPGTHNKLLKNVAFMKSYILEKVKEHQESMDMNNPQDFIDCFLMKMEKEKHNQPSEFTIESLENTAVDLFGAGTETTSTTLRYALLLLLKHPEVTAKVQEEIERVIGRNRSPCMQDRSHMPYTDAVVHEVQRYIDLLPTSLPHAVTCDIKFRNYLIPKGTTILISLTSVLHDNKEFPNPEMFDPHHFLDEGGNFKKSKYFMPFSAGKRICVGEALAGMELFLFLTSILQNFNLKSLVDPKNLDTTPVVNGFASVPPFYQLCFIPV
In short: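 P450-Glo CYP2C9 system: proluciferin substrate with enzyme in mix containing 0.4% BSA, 10 min at room temperature, then NADPH regeneration solution added and incubated 1 h at 37C. Detection reagent stopped reaction; luminescence read after 20 min as RLU.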
% is scaled to controls: 0 for no effect and ±100 for the full control effect; potency is read from the fitted curve at half-maximal effect.

| Structure (SMILES) | Potency | activity change, negative = inhibition |
| --- | --- | --- |
| CC1(C)NC(=O)N(c2ccc([N+](=O)[O-])c(C(F)(F)F)c2)C1=O | 7.76 µM (active) and 6.01 µM (active) | – |
| O=C(O)c1cc(=O)c2c(OCC(O)COc3cccc4oc(C(=O)O)cc(=O)c34)cccc2o1 | – | 8.46% (inactive) |
| N=C(N)c1ccc2cc(OC(=O)c3ccc(N=C(N)N)cc3)ccc2c1 | – | 6.6% (inactive) |
| O=C(O)c1cn(-c2ccc(F)cc2)c2cc(N3CCNCC3)c(F)cc2c1=O | – | 1.83% [at 23.9 µM] (inactive) |
| COCCCOc1ccnc(CS(=O)c2nc3ccccc3[nH]2)c1C (centres undefined) | inactive and 15.1 µM (active) | – |
| CCCOc1ccc2nc(NC(=O)OC)[nH]c2c1 | – | 9.08% (inactive) |
| CC1=C(C(=O)O)N2C(=O)[C@@H](NC(=O)[C@H](N)C3=CCC=CC3)[C@H]2SC1 | – | -0.3% (inactive) |
| CCN(CC)C(=S)SSC(=S)N(CC)CC | 7.7 µM (active) and 7.76 µM (active) | – |
| Clc1ccc(C(Cn2ccnc2)OCc2ccc(Sc3ccccc3)cc2)c(Cl)c1 (centres undefined) | 2.75 µM (active) | – |
| CC(=O)Nc1ccc(O)cc1 | – | 0.711% (inactive) |
| CN1C(C(=O)Nc2ccccn2)=C(O)c2sccc2S1(=O)=O | 12.3 µM (active) | – |
| CC(C)CC(=O)N[C@H](C(=O)N[C@H](C(=O)N[C@@H](CC(C)C)[C@@H](O)CC(=O)N[C@@H](C)C(=O)N[C@@H](CC(C)C)[C@@H](O)CC(=O)O)C(C)C)C(C)C (Isovaleryl-VV[Sta]A[Sta]-OH) | – | 29.9% (inactive) |
| CC(C)Oc1ccc2c(=O)c(-c3ccccc3)coc2c1 | 13.8 µM (active) and 21.9 µM (active) | – |
| O=C(OC1C[C@H]2CC[C@@H](C1)[N+]21CCCC1)C(O)(c1ccccc1)c1ccccc1 (some centres undefined) | – | 7.35% (inactive) |
